{
  "source": "paper PMC7819943",
  "about": "“Rice protein-binding microarrays: a tool to detect cis-acting elements near promoter regions in rice”",
  "note": "The full ranking holds about 39,000 sequences; the median of “fluorescence intensity (a.u.)” is about 4,300, and the highest 2% start at about 39,000. Many of the other results were omitted from the sample, so the highest values are more common in it than they were.",
  "data": [
    {"biological_target": "T1, OsSMF1 (Oryza sativa, UniProt Q6ZLB0 1-436)", "T1 sequence": "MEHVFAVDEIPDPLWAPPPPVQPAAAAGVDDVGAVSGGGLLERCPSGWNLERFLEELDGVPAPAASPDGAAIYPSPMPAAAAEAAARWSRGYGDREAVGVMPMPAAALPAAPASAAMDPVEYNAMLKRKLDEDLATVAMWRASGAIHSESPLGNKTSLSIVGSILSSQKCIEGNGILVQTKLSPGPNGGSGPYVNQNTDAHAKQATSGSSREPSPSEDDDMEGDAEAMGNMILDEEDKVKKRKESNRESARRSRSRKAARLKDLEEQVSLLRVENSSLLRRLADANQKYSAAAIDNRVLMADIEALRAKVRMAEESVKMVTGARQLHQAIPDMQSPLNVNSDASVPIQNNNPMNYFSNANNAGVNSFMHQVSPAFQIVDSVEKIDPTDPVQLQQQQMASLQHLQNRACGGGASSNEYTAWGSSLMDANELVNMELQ", "test": "protein-binding microarray (RPBM); PBS, 2% BSA, 51.3 ng/ul salmon testes DNA, 50 uM zinc acetate, 200 nM TF, 25 C, 1 h; high values mean tight binding", "settings": "protein: recombinant; tags: N-terminal polyhistidine and DsRed monomer fusion (pET32a); chain copies: 2; label: CyDye5-dUTP incorporated in the synthesized complementary strand; 3' TTTTT single-stranded linker to array surface; dsDNA, one strand shown", "method_in_brief": "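A custom Agilent array was converted to double-stranded form by primer extension with Cy5-dUTP and blocked with 2% BSA. Protein at 200 nM in PBS with 2% BSA, salmon testes DNA and 50 µM zinc acetate was applied for 1 h at 25 °C, followed by washing. The proteins were polyhistidine–DsRed N-terminal fusions of transcription factors, expressed in E. coli BL21-CodonPlus and Ni–NTA-purified. The binding signal is per-feature fluorescence intensity (arbitrary units) from an Axon 4000B scanner.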", "values": [
      {"sequence": "TTTGAAAATAATACTCCCTCCGTTTCATAATATAAGTGATCGGAGTCACCTAGTGCAG", "binding signal": "3260 fluorescence intensity (a.u.)"},
      {"sequence": "CAAACAATATTCTTTTGTGACTAGATCAAGCCGTAGTGTTCGGAGTCACCTAGTGCAG", "binding signal": "3650 fluorescence intensity (a.u.)"},
      {"sequence": "GAGCCGCTGATCCGCTGCACGGCGGCGCGGAGCGCGTCGACGGAGTCACCTAGTGCAG", "binding signal": "39100 fluorescence intensity (a.u.)"},
      {"sequence": "CCGCCTCGCCGCGTGCCTCTGGAACAATCTGGCGCTGCCGCGGAGTCACCTAGTGCAG", "binding signal": "3700 fluorescence intensity (a.u.)"},
      {"sequence": "AGTAATTAAAATTTAAGAGGCAAAATTACGTGTGAATTTGCGGAGTCACCTAGTGCAG", "binding signal": "4130 fluorescence intensity (a.u.)"},
      {"sequence": "TTCATATCATATACGTACACGTGGAATAATTTGTAATTATCGGAGTCACCTAGTGCAG", "binding signal": "9010 fluorescence intensity (a.u.)"},
      {"sequence": "TGTTTACGTCCAACGTTTAACCGCTCGTCTTATTTGAAATCGGAGTCACCTAGTGCAG", "binding signal": "21000 fluorescence intensity (a.u.)"},
      {"sequence": "GTCGGCCCATGAATATGCTGACGTCACTTTTGAGCCCACTCGGAGTCACCTAGTGCAG", "binding signal": "36600 fluorescence intensity (a.u.)"},
      {"sequence": "AATACTGAATACTAGTGCAACGTCATTGAAAATTTTATCCCGGAGTCACCTAGTGCAG", "binding signal": "5090 fluorescence intensity (a.u.)"},
      {"sequence": "CTAGATTTATTAATATCGATATGAATGTGGAAAATGCTAGCGGAGTCACCTAGTGCAG", "binding signal": "18100 fluorescence intensity (a.u.)"},
      {"sequence": "ATAATAAACTGAGAGGAGGATAGTAATATGTACTTAGTAACGGAGTCACCTAGTGCAG", "binding signal": "48400 fluorescence intensity (a.u.)"},
      {"sequence": "ATGATAACTTTTATGGTTTTGGCCGTCTGGGGATCGGAATCGGAGTCACCTAGTGCAG", "binding signal": "65500 fluorescence intensity (a.u.)"},
      {"sequence": "AAATAGCCAAGCCATATCATCTCATCCATATCATAATCGGCGGAGTCACCTAGTGCAG", "binding signal": "3200 fluorescence intensity (a.u.)"},
      {"sequence": "ACATCATCGGCTACGTCAGGTCCAGCGCCGCCGCCAAGGCCGGAGTCACCTAGTGCAG", "binding signal": "6640 fluorescence intensity (a.u.)"},
      {"sequence": "CAGTTACGCGCCGTGCCTACCCGTGTATCACCGCGATGAGCGGAGTCACCTAGTGCAG", "binding signal": "3270 fluorescence intensity (a.u.)"},
      {"sequence": "ATCCATAACTATGTAACGTCATAGCCACCCAGCCTCGCTTCGGAGTCACCTAGTGCAG", "binding signal": "5580 fluorescence intensity (a.u.)"},
      {"sequence": "CAGGCCGGAAACCGGCCGAGCCCACCCATTAGAAAGGACGCGGAGTCACCTAGTGCAG", "binding signal": "22900 fluorescence intensity (a.u.)"},
      {"sequence": "GATGGCTATCTGCCCGGGCAAAGTGTACCCTTTTACTGTTCGGAGTCACCTAGTGCAG", "binding signal": "30800 fluorescence intensity (a.u.)"},
      {"sequence": "TTTTATTTCATTATATGATCCCATCAAATATAAATTAGCACGGAGTCACCTAGTGCAG", "binding signal": "48500 fluorescence intensity (a.u.)"},
      {"sequence": "ATGAACATATTTCAATCGTTCAGTACCTTCAAGCCACAGGCGGAGTCACCTAGTGCAG", "binding signal": "39800 fluorescence intensity (a.u.)"},
      {"sequence": "TGGAGAGGGAACCAACAACAAACAACCAGCTGCCTCGCCGCGGAGTCACCTAGTGCAG", "binding signal": "47200 fluorescence intensity (a.u.)"},
      {"sequence": "TAGGATGCCACGTCATCTCTCCCTTCCCCTCTCTCTCTCCCGGAGTCACCTAGTGCAG", "binding signal": "27000 fluorescence intensity (a.u.)"},
      {"sequence": "GTTCCATTCCAATCCCATGAAAGCAACAGCGCTGCCTATCCGGAGTCACCTAGTGCAG", "binding signal": "35800 fluorescence intensity (a.u.)"},
      {"sequence": "ATCACATCAAAACTTTTCTACACATATAAACTTCTAACTTCGGAGTCACCTAGTGCAG", "binding signal": "27400 fluorescence intensity (a.u.)"},
      {"sequence": "GCTGTTGGTTGGTGCCACATCCCACGCTGCCATGCCATGCCGGAGTCACCTAGTGCAG", "binding signal": "4910 fluorescence intensity (a.u.)"},
      {"sequence": "GCCTCTCCTCAAGCGGTGGAGAGCGCGGACGTGGACGTGCCGGAGTCACCTAGTGCAG", "binding signal": "6520 fluorescence intensity (a.u.)"},
      {"sequence": "TTAGATGAAACCACGATTTGTCAAAATGCATCCAAAACTTCGGAGTCACCTAGTGCAG", "binding signal": "43100 fluorescence intensity (a.u.)"},
      {"sequence": "TGGCCCAACACATCAACGTTACATCACGGGCTTTAACGTTCGGAGTCACCTAGTGCAG", "binding signal": "3290 fluorescence intensity (a.u.)"},
      {"sequence": "TGCGTGTTTGATGATATACACGTGCGTATATGTCTACCGTCGGAGTCACCTAGTGCAG", "binding signal": "3880 fluorescence intensity (a.u.)"},
      {"sequence": "CAATTTAATGCTACTTATCTCACATGATGTCTTGGATGTTCGGAGTCACCTAGTGCAG", "binding signal": "3980 fluorescence intensity (a.u.)"},
      {"sequence": "AAGCTTACAACATGTTCTATAATTTATTTAATTCTACAAACGGAGTCACCTAGTGCAG", "binding signal": "45700 fluorescence intensity (a.u.)"},
      {"sequence": "AGAGAAAGGAAGGGAAGAGAGAGGGTGATGACGTGGCGACCGGAGTCACCTAGTGCAG", "binding signal": "35600 fluorescence intensity (a.u.)"},
      {"sequence": "ATGTTTAATCAACCTCTAAATCAATAAGATTAGTCATGTACGGAGTCACCTAGTGCAG", "binding signal": "3950 fluorescence intensity (a.u.)"},
      {"sequence": "TCGAGCCCCTCTCCCTCCGCGAGCCGTGTGCAGCGGGCGACGGAGTCACCTAGTGCAG", "binding signal": "3430 fluorescence intensity (a.u.)"},
      {"sequence": "GCCTAATTACATCATGATTTGACAATGTTGTGCTACAGTACGGAGTCACCTAGTGCAG", "binding signal": "4210 fluorescence intensity (a.u.)"},
      {"sequence": "CGCCGCCTGCCCCTGCGCCTGCAGCCTCTGCGCCTCCTGCCGGAGTCACCTAGTGCAG", "binding signal": "3560 fluorescence intensity (a.u.)"},
      {"sequence": "ATGATTTATTATGTTCTGCCCTTCTTTGTTGTGACAAAGTCGGAGTCACCTAGTGCAG", "binding signal": "3900 fluorescence intensity (a.u.)"},
      {"sequence": "AAAGGCCACGCCTTTGCCTCGTCAGTTATCTCTTCGTTTCCGGAGTCACCTAGTGCAG", "binding signal": "5220 fluorescence intensity (a.u.)"},
      {"sequence": "CAGCAGCAGCAGCAGCCGCCGCCTCCGTCCGTCCGTCCGTCGGAGTCACCTAGTGCAG", "binding signal": "3230 fluorescence intensity (a.u.)"},
      {"sequence": "CTGTGTGAACAACAAATCAATGGCCACGTCATATATGTACCGGAGTCACCTAGTGCAG", "binding signal": "16800 fluorescence intensity (a.u.)"},
      {"sequence": "GAGGACATGCATGTGCAAGGGGAGCAGGTGGGGTAAAATGCGGAGTCACCTAGTGCAG", "binding signal": "45500 fluorescence intensity (a.u.)"},
      {"sequence": "GAACGATGACGGCGCGATGGCCGCCGCCGTGGCGCGGACGCGGAGTCACCTAGTGCAG", "binding signal": "3210 fluorescence intensity (a.u.)"},
      {"sequence": "CTATAATTTAAACATGTAAAGTTTACGTGTATATAAATTTCGGAGTCACCTAGTGCAG", "binding signal": "3160 fluorescence intensity (a.u.)"},
      {"sequence": "GAGGACAGATCAAATGATTTTAATGACGAAACATGTGCTTCGGAGTCACCTAGTGCAG", "binding signal": "4096 fluorescence intensity (a.u.)"},
      {"sequence": "CGGATCGAATTGCCACGTAAGCGGCACGTCAGTGCCATGTCGGAGTCACCTAGTGCAG", "binding signal": "20000 fluorescence intensity (a.u.)"},
      {"sequence": "GGCTTCGCCGACGGTGGCTCGGGCGACGGCGATGCTGGGGCGGAGTCACCTAGTGCAG", "binding signal": "58600 fluorescence intensity (a.u.)"},
      {"sequence": "AATATAGTGTTGTTTGGTACTATATCGAGTTGGATTAGTTCGGAGTCACCTAGTGCAG", "binding signal": "3190 fluorescence intensity (a.u.)"},
      {"sequence": "AGACACTTTTGCAGGGATTGCTCAGACTTAGTTTCAGAGTCGGAGTCACCTAGTGCAG", "binding signal": "3940 fluorescence intensity (a.u.)"},
      {"sequence": "TCGGCCAATGCGGAGCCGTCAGCTCTCCGCTGCTCGGCTACGGAGTCACCTAGTGCAG", "binding signal": "44400 fluorescence intensity (a.u.)"},
      {"sequence": "AATTACAGATTCCGTCAGAAAACTGTGAGACAGATTTATTCGGAGTCACCTAGTGCAG", "binding signal": "3290 fluorescence intensity (a.u.)"},
      {"sequence": "CATATATGGACAGGCAACGGCATGTCGTGTTCGTACAAATCGGAGTCACCTAGTGCAG", "binding signal": "3190 fluorescence intensity (a.u.)"},
      {"sequence": "ATTATTCATAAGCTGAATATTCTTATTCATACATTCGGATCGGAGTCACCTAGTGCAG", "binding signal": "6460 fluorescence intensity (a.u.)"},
      {"sequence": "AGATTTTGGGTGTGTTTGGTTGCTTGCATTGTTTTAGTCTCGGAGTCACCTAGTGCAG", "binding signal": "3300 fluorescence intensity (a.u.)"},
      {"sequence": "TCCCTTGGCAGTATAGGTGGGTGGTTTTGCTTACGTGGCACGGAGTCACCTAGTGCAG", "binding signal": "40000 fluorescence intensity (a.u.)"},
      {"sequence": "GGCACTATAGATGTTTGGTTTCGCTGACGTGGCATTCTAGCGGAGTCACCTAGTGCAG", "binding signal": "49000 fluorescence intensity (a.u.)"},
      {"sequence": "ATACAAAACTAGAAACAAGACATACCAACATCACAACATGCGGAGTCACCTAGTGCAG", "binding signal": "26100 fluorescence intensity (a.u.)"},
      {"sequence": "CTTGCCGTCGAAGCGAAGGAACCGCCACCCGACGTCAGCTCGGAGTCACCTAGTGCAG", "binding signal": "5050 fluorescence intensity (a.u.)"}
    ]}
  ]
}
